Screen size: about 1,000 compounds; about 140 (14%) were called active. The rule behind the calls is not given here. Shown is part of a subset that was picked to be rich in actives.

Drawing on PubChem BioAssay AID493029 (Johns Hopkins Ion Channel Center, 2011), this text covers activity change for two compounds.

A short description of the experiment: non-target flux effects, untransfected CHO, cell-based, thallium flux, counter-screen for KCNQ2 inhibitor project (AID 493029).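 For activity change: 0% = vehicle negative controls with stimulus buffer.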 The following applies: parental CHO cells, at 10 µM; hits give low values. In general terms: Counterscreens check selectivity or assay interference.
Consider `CN(C)CC1Oc2ccccc2OC1(O)c1ccccc1` (configuration not stated), for which the activity change was -23% (active). For `O=C(NC(c1ccc(Cl)cc1)P(=O)(Oc1ccccc1)Oc1ccccc1)OCc1ccccc1` (configuration not stated), the activity change result is “inactive”.
